# Measured values taken from ChEMBL document CHEMBL4808148, “HDAC6 screening dataset using tau-based substrate in an enzymatic assay yields selective inhibitors and activators” (2021).
# About 150 (2.7%) of roughly 5,600 compounds showed an effect of 50% or more. Many of the other results were omitted from the sample, so strong results are more common in it than they were.
# Molecular target: T1, Protein deacetylase HDAC6 (Homo sapiens) (UniProt Q9UBN7)
# T1 sequence (whole entry): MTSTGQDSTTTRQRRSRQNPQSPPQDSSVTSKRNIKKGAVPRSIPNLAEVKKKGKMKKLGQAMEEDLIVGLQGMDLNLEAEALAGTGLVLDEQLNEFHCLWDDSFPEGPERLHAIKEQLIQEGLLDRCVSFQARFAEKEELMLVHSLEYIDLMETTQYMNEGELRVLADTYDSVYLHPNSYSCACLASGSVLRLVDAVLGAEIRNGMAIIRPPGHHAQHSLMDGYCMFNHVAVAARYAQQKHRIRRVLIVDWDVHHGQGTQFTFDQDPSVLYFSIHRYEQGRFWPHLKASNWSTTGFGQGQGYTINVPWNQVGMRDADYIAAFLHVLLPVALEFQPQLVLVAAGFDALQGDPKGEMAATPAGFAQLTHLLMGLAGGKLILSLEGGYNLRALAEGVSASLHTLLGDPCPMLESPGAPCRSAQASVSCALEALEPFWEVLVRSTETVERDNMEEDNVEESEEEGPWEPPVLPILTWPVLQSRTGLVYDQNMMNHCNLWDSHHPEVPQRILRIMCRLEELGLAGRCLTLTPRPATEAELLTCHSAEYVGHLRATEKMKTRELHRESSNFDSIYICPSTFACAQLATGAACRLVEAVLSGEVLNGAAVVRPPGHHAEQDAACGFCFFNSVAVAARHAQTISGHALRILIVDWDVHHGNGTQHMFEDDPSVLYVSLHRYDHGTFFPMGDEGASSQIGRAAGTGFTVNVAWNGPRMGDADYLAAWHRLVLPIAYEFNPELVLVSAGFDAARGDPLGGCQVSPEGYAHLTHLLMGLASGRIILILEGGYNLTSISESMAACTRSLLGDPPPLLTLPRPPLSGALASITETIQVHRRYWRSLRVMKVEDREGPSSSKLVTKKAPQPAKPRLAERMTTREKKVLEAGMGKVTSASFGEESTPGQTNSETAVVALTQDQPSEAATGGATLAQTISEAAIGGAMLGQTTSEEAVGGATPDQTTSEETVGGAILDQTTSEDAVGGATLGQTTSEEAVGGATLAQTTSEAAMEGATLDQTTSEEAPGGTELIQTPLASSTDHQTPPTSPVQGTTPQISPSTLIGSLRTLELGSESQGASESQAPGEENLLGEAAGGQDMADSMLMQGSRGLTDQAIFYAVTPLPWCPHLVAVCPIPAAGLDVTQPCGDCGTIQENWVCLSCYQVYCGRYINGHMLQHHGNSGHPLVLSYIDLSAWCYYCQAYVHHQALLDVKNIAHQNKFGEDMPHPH
# Settings: at 10 µM
row,Structure (SMILES),inhibition [%]
1,Cc1n[nH]c2ccc(-c3cncc(OC[C@@H](N)Cc4ccccc4)c3)cc12,-5.53
2,COc1ccc(S(=O)(=O)Nc2cc(Cl)cc(Cl)c2OC)cc1N1CCNCC1,-0.38
3,COc1ccc(C(C)=O)c(O)c1,0.72
4,O=c1c2ccccc2nc2n1CCCCC2,17.6
5,Cc1cc(=O)oc2cc(O)ccc12,-0.81
6,Nc1nccc(/C=C/c2ccccc2)n1,96.2
7,CCOC(=O)c1ccc(OC(=O)CCCCCNC(=N)N)cc1,22.4
8,c1ccc2c(c1)-c1nc-2nc2[nH]c(nc3nc(nc4[nH]c(n1)c1ccccc41)-c1ccccc1-3)c1ccccc21,-0.22
9,N#Cc1c(N)nc(SCc2ncc[nH]2)c(C#N)c1-c1ccc(O)cc1,4.89
10,O=C1Nc2c(ccc(Cl)c2Cl)/C1=N\O,1.23
11,COc1ccc(CNC(=O)Nc2ncc([N+](=O)[O-])s2)cc1,64.8
12,CCOC(=O)c1ccc(O)cc1,-0.21
13,Cc1cccc(NC(=O)CN2CCC(c3ccccn3)CC2)c1,32
14,CSc1nc(-c2ccc(F)cc2)c(-c2ccnc(NC(C)c3ccccc3)c2)[nH]1 (stereo unspecified),-0.06
15,CCOC(=O)[C@@]1(CCCCCCOc2ccc(Cl)cc2)CO1,-2.98
16,O=C(Nc1ccccc1)c1cc([N+](=O)[O-])ccc1Cl,-4.52
17,O=c1cc(-c2ccc(O)cc2)oc2cc(O)cc(O)c12,66.2
18,FC(F)(F)c1ccc(Nc2ncnc3cc(-c4ncccc4C(F)(F)F)ccc23)cc1,6.46
19,CCCn1c(=O)c2[nH]c(-c3cnn(Cc4cccc(C(F)(F)F)c4)c3)nc2n(CC)c1=O,2.86
20,Oc1cc(O)cc(O)c1,2.03
21,CC(C(=O)O)c1cccc(C(=O)c2ccccc2)c1 (stereo unspecified),4.07
22,COc1ccc(C(=O)NCc2ccc(OCCN(C)C)cc2)cc1OC,-3.31
23,COc1ccc([C@@H]2CC(=O)c3c(O)cc(O)cc3O2)cc1O,31.5
24,C[C@H](NCc1ccc(OCc2cccc(F)c2)cc1)C(N)=O,88.8

row,Structure (SMILES),inhibition [%]
1,Nc1ccc(-c2nc3ccc(-c4nc5ccc(N)cc5[nH]4)cc3[nH]2)cc1,0.97
2,O=C1NC(=O)/C(=C/c2ccc(-c3ccc(F)cc3O)o2)S1,87
3,O=C(NCc1ccc(F)cc1)N1CCN2C(=O)OC(c3ccccc3)(c3ccccc3)C2C1 (stereo unspecified),-3.2
4,CC(=O)/N=c1/sc(S(N)(=O)=O)nn1C,0.67
5,O=c1ccc2c(OCCCCOc3ccccc3)c3ccoc3cc2o1,-4.23
6,NC(Cn1ccc(=O)n(Cc2ccccc2C(=O)O)c1=O)C(=O)O (stereo unspecified),-9.78
7,CNc1cc(OC)c(C(=O)N[C@@H]2CCN(Cc3ccccc3)[C@@H]2C)cc1Cl.CNc1cc(OC)c(C(=O)N[C@H]2CCN(Cc3ccccc3)[C@H]2C)cc1Cl,7.84
8,CSC1SC[C@H]2C(=O)N(C)[C@@H](C(C)C)C(=O)OC[C@@H](NC(=O)c3cnc4ccccc4n3)C(=O)N[C@@H](C)C(=O)N(C)[C@@H]1C(=O)N(C)[C@@H](C(C)C)C(=O)OC[C@@H](NC(=O)c1cnc3ccccc3n1)C(=O)N[C@@H](C)C(=O)N2C (stereo partly specified),-2.22
9,CC(C)(CC(=O)N1CCCC1)NCC(=O)N1C[C@@H](F)C[C@H]1C#N,1.6
10,c1ccc(Cn2c(N3CCNCC3)nc3ccccc32)cc1,-7.7
11,C#C[C@]1(OC(C)=O)CC[C@H]2[C@@H]3CCC4=C/C(=N/O)CC[C@@H]4[C@H]3CC[C@@]21CC,5.83
12,N=C(N)NCCSSCCNC(=N)N,-3.98
13,O=C(O)/C=C\c1c[nH]cn1,-0.7
14,O=C(O)C(O)C(O)C(O)C(O)CO (stereo unspecified),-3.09
15,O=S(=O)(OC[C@H]1O[C@@](COS(=O)(=O)[O][Al]([OH])[OH])(O[C@H]2O[C@H](COS(=O)(=O)[O][Al]([OH])[OH])[C@@H](OS(=O)(=O)[O][Al]([OH])[OH])[C@H](OS(=O)(=O)[O][Al]([OH])[OH])[C@H]2OS(=O)(=O)[O][Al]([OH])[OH])[C@@H](OS(=O)(=O)[O][Al]([OH])[OH])[C@@H]1OS(=O)(=O)[O][Al]([OH])[OH])[O][Al]([OH])[OH],-5.96
16,C=C1C(=O)[C@@]23C(CC[C@@H]1[C@H]2O)[C@@]12CO[C@]3(O)[C@@H](O)[C@@H]1C(C)(C)CC[C@@H]2O (stereo partly specified),-6.66
17,C[C@H](N)C(=O)O,-3.75
18,O=C(Nc1ccc([N+](=O)[O-])cc1Cl)c1cc(Cl)ccc1O,97
19,O=C1Nc2ccccc2C2=NC(CN3CCN(c4ccccc4)CC3)CN12 (stereo unspecified),-3.43
20,FC(F)(F)c1cc(NC(=S)Nc2ccc(Br)cc2-c2nnn[nH]2)cc(C(F)(F)F)c1,67.5
21,Nc1nncs1,60.9
22,COc1ccc(Oc2c(Cl)cnn(C3c4ccccc4-c4ccccc43)c2=O)cc1,3.12
23,O=c1cc(-c2ccccc2)oc2cc(O)cc(O)c12,72.7
24,C/C(=N\c1ccccc1N)c1c(C)cc(=O)n(O)c1O,2.45

row,Structure (SMILES),inhibition [%]
1,O=C(O)CN1CCN(CC(=O)O)CCN(CC(=O)O)CCN(CC(=O)O)CC1,-2.86
2,C=Cc1c(C)c2cc3nc(c(CC(=O)O)c4[nH]c(cc5nc(cc1[nH]2)C(C)=C5CC)c(C)c4C(=O)O)C(CCC(=O)O)C3C (stereo unspecified),8.5
3,O=C(O)CCCCCCCC(=O)O,0.37
4,CN(C)c1ccc(C(=C2C=CC(=[N+](C)C)C=C2)c2ccc(N(C)C)cc2)cc1,59.7
5,C/C(O)=C(\C#N)C(=O)Nc1ccc(C(F)(F)F)cc1,98.6
6,O=C1C[C@@H](c2ccccc2)Oc2cc(O)cc(O)c21,4
7,CC(C)[C@@H](CS(=O)(=O)C(C)C)N1C(=O)[C@@](C)(CC(=O)O)C[C@H](c2cccc(Cl)c2)[C@H]1c1ccc(Cl)cc1,-1.54
8,C1Cc2[nH]nc(-c3nn[nH]n3)c2C1,-4.01
9,Cc1c(-c2ccc(-c3ccccc3F)cc2)nc2ccc(F)cc2c1C(=O)O,-2.53
10,Cc1cc(C)c(N)c(C#Cc2cccc(F)c2)n1,93
11,OC[C@H]1NCC[C@@H](O)[C@@H]1O,-1.49
12,COC(=O)c1ccccc1NC(=O)c1ccc(F)cc1,0.65
13,CCOc1ccc(NC(=S)N2CCC(C(O)(c3ccccc3)c3ccccc3)CC2)cc1,-1.16
14,O=S(=O)(NCCCCCCc1ccccc1)c1cccc2c(Cl)cccc12,-3.75
15,NCCNc1ccc(NCCN)c2c1C(=O)c1ccncc1C2=O,62.5
16,CCc1ccc(/C=C2/SC(=S)NC2=O)cc1,16.7
17,CC(=O)C1=C(O)C=C2Oc3c(C(C)=O)c(O)c(C)c(O)c3[C@@]2(C)C1=O,-7.8
18,O=C1c2ccccc2C(=O)C1c1ccc(Br)cc1,86.8
19,COc1ccc(/C=C/C(=O)O)cc1,-6.98
20,COc1cc2nc(N3CCN(C(=O)C4COc5ccccc5O4)CC3)nc(N)c2cc1OC (stereo unspecified),-3.15
21,Cn1nc(-c2ccc(C(F)(F)F)cc2)nc2c(=O)n(C)c(=O)nc1-2,82.8
22,N=C1NC(=O)/C(=C/c2ccc(O)cc2)S1,14
23,CCN(CC)c1ccc(/C=N/NC(=O)c2ccc(O)cc2)cc1,49.5
